Tests used:
Experiment in all cases: SPOT peptide array binding signal intensity (averaged, normalized) (arbitrary units (background-subtracted, floor 0; scale differs between SH3 domains)); higher = stronger binding of the SH3 domain to the peptide
AgAbp1 = molecular target: AgAbp1
Experimental: (§1)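 GST-tagged SH3 domains from S. cerevisiae (Sc), A. gossypii (Ag), C. albicans (Ca) and S. pombe (Sp) were incubated at 10 ug/ml overnight at 4 C on cellulose SPOT membranes carrying 292 synthetic 15-mer peptides mined from the S. cerevisiae proteome (cysteines replaced by serines). Binding was detected with anti-GST antibody, HRP secondary and chemiluminescence, quantified with Genespotter, and reported as normalized spot intensities averaged over biological replicates.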

AgBbc1 = molecular target: AgBbc1
Experimental: as §1

AgBem1-D1 = molecular target: AgBem1-D1
Experimental: as §1

AgBzz1-D1 = molecular target: AgBzz1-D1
Experimental: as §1

AgBzz1-D2 = molecular target: AgBzz1-D2
Experimental: as §1

AgCyk3 = molecular target: AgCyk3
Experimental: as §1

AgFus1 = molecular target: AgFus1
Experimental: as §1

AgHof1 = molecular target: AgHof1
Experimental: as §1

AgHse1 = molecular target: AgHse1
Experimental: as §1

AgLsb1 = molecular target: AgLsb1
Experimental: as §1

AgLsb4 = molecular target: AgLsb4
Experimental: as §1

AgMyo5 = molecular target: AgMyo5
Experimental: as §1

AgNbp2 = molecular target: AgNbp2
Experimental: as §1

AgRvs167 = molecular target: AgRvs167
Experimental: as §1

AgSho1 = molecular target: AgSho1
Experimental: as §1

AgSla1-D1-D2 = molecular target: AgSla1-D1-D2
Experimental: as §1

AgSla1-D3 = molecular target: AgSla1-D3
Experimental: as §1

CaAbp1-D1 = molecular target: CaAbp1-D1
Experimental: as §1

CaAbp1-D2 = molecular target: CaAbp1-D2
Experimental: as §1

CaBbc1 = molecular target: CaBbc1
Experimental: as §1

CaBem1-D1 = molecular target: CaBem1-D1
Experimental: as §1

CaBzz1-D1 = molecular target: CaBzz1-D1
Experimental: as §1

CaBzz1-D2 = molecular target: CaBzz1-D2
Experimental: as §1

CaCyk3 = molecular target: CaCyk3
Experimental: as §1

CaFus1 = molecular target: CaFus1
Experimental: as §1

CaHof1 = molecular target: CaHof1
Experimental: as §1

CaHse1 = molecular target: CaHse1
Experimental: as §1

CaLsb1 = molecular target: CaLsb1
Experimental: as §1

CaLsb4 = molecular target: CaLsb4
Experimental: as §1

CaMyo5 = molecular target: CaMyo5
Experimental: as §1

CaNbp2 = molecular target: CaNbp2
Experimental: as §1

CaRvs167 = molecular target: CaRvs167
Experimental: as §1

CaRvs167-3 = molecular target: CaRvs167-3
Experimental: as §1

CaSho1 = molecular target: CaSho1
Experimental: as §1

CaSla1-D1-D2 = molecular target: CaSla1-D1-D2
Experimental: as §1

CaSla1-D3 = molecular target: CaSla1-D3
Experimental: as §1

ScAbp1 = molecular target: ScAbp1
Experimental: as §1

ScBbc1 = molecular target: ScBbc1
Experimental: as §1

ScBem1-D1 = molecular target: ScBem1-D1
Experimental: as §1

ScBzz1-D1 = molecular target: ScBzz1-D1
Experimental: as §1

ScBzz1-D2 = molecular target: ScBzz1-D2
Experimental: as §1

ScCyk3 = molecular target: ScCyk3
Experimental: as §1

ScFus1 = molecular target: ScFus1
Experimental: as §1

ScHof1 = molecular target: ScHof1
Experimental: as §1

ScHse1 = molecular target: ScHse1
Experimental: as §1

ScLsb1 = molecular target: ScLsb1
Experimental: as §1

ScLsb2 = molecular target: ScLsb2
Experimental: as §1

ScLsb3 = molecular target: ScLsb3
Experimental: as §1

ScLsb4 = molecular target: ScLsb4
Experimental: as §1

ScMyo3 = molecular target: ScMyo3
Experimental: as §1

ScMyo5 = molecular target: ScMyo5
Experimental: as §1

ScNbp2 = molecular target: ScNbp2
Experimental: as §1

ScPex13 = molecular target: ScPex13
Experimental: as §1

ScRvs167 = molecular target: ScRvs167
Experimental: as §1

ScSho1 = molecular target: ScSho1
Experimental: as §1

ScSla1-D1-D2 = molecular target: ScSla1-D1-D2
Experimental: as §1

ScSla1-D3 = molecular target: ScSla1-D3
Experimental: as §1

SpAbp1-D1 = molecular target: SpAbp1-D1
Experimental: as §1

SpBbc1 = molecular target: SpBbc1
Experimental: as §1

SpBzz1-D1 = molecular target: SpBzz1-D1
Experimental: as §1

SpBzz1-D2 = molecular target: SpBzz1-D2
Experimental: as §1

SpCyk3 = molecular target: SpCyk3
Experimental: as §1

SpHof1 = molecular target: SpHof1
Experimental: as §1

SpHof1-2 = molecular target: SpHof1-2
Experimental: as §1

SpHof1-3 = molecular target: SpHof1-3
Experimental: as §1

SpHse1 = molecular target: SpHse1
Experimental: as §1

SpLsb1 = molecular target: SpLsb1
Experimental: as §1

SpLsb4 = molecular target: SpLsb4
Experimental: as §1

SpMyo1 = molecular target: SpMyo1
Experimental: as §1

SpNbp2 = molecular target: SpNbp2
Experimental: as §1

SpPex13 = molecular target: SpPex13
Experimental: as §1

SpRvs167 = molecular target: SpRvs167
Experimental: as §1

SpSla1-D1-D2 = molecular target: SpSla1-D1-D2
Experimental: as §1

SpSla1-D3 = molecular target: SpSla1-D3
Experimental: as §1

## AERNYAPRLPRRETS
AgAbp1
  SPOT peptide array binding signal intensity: 20
AgBbc1
  SPOT peptide array binding signal intensity: 69.8
AgBem1-D1
  SPOT peptide array binding signal intensity: 44.8
AgBzz1-D1
  SPOT peptide array binding signal intensity: 77
AgBzz1-D2
  SPOT peptide array binding signal intensity: 128
AgCyk3
  SPOT peptide array binding signal intensity: 1
AgFus1
  SPOT peptide array binding signal intensity: 3.25
AgHof1
  SPOT peptide array binding signal intensity: 124
AgHse1
  SPOT peptide array binding signal intensity: 87.5
AgLsb1
  SPOT peptide array binding signal intensity: 289
AgLsb4
  SPOT peptide array binding signal intensity: 3440
AgMyo5
  SPOT peptide array binding signal intensity: ≤ 0
AgNbp2
  SPOT peptide array binding signal intensity: 128
AgRvs167
  SPOT peptide array binding signal intensity: 340
AgSho1
  SPOT peptide array binding signal intensity: ≤ 0
AgSla1-D1-D2
  SPOT peptide array binding signal intensity: 1.5
AgSla1-D3
  SPOT peptide array binding signal intensity: ≤ 0
CaAbp1-D1
  SPOT peptide array binding signal intensity: 84
CaAbp1-D2
  SPOT peptide array binding signal intensity: 61
CaBbc1
  SPOT peptide array binding signal intensity: 454
CaBem1-D1
  SPOT peptide array binding signal intensity: 25.5
CaBzz1-D1
  SPOT peptide array binding signal intensity: 171
CaBzz1-D2
  SPOT peptide array binding signal intensity: 62.6
CaCyk3
  SPOT peptide array binding signal intensity: 9
CaFus1
  SPOT peptide array binding signal intensity: 23.8
CaHof1
  SPOT peptide array binding signal intensity: 7.5
CaHse1
  SPOT peptide array binding signal intensity: 222
CaLsb1
  SPOT peptide array binding signal intensity: 4.75
CaLsb4
  SPOT peptide array binding signal intensity: 4670
CaMyo5
  SPOT peptide array binding signal intensity: 5.5
CaNbp2
  SPOT peptide array binding signal intensity: 52.5
CaRvs167
  SPOT peptide array binding signal intensity: 1200
CaRvs167-3
  SPOT peptide array binding signal intensity: ≤ 0
CaSho1
  SPOT peptide array binding signal intensity: 22.5
CaSla1-D1-D2
  SPOT peptide array binding signal intensity: 19
CaSla1-D3
  SPOT peptide array binding signal intensity: 0.75
ScAbp1
  SPOT peptide array binding signal intensity: 27.8
ScBbc1
  SPOT peptide array binding signal intensity: 22.4
ScBem1-D1
  SPOT peptide array binding signal intensity: 6
ScBzz1-D1
  SPOT peptide array binding signal intensity: 56.8
ScBzz1-D2
  SPOT peptide array binding signal intensity: 73.8
ScCyk3
  SPOT peptide array binding signal intensity: 2.25
ScFus1
  SPOT peptide array binding signal intensity: ≤ 0
ScHof1
  SPOT peptide array binding signal intensity: 17.1
ScHse1
  SPOT peptide array binding signal intensity: 42
ScLsb1
  SPOT peptide array binding signal intensity: 184
ScLsb2
  SPOT peptide array binding signal intensity: 158
ScLsb3
  SPOT peptide array binding signal intensity: 6160
ScLsb4
  SPOT peptide array binding signal intensity: 3130
ScMyo3
  SPOT peptide array binding signal intensity: 0.75
ScMyo5
  SPOT peptide array binding signal intensity: ≤ 0
ScNbp2
  SPOT peptide array binding signal intensity: 283
ScPex13
  SPOT peptide array binding signal intensity: 252
ScRvs167
  SPOT peptide array binding signal intensity: 2200
ScSho1
  SPOT peptide array binding signal intensity: 268
ScSla1-D1-D2
  SPOT peptide array binding signal intensity: 206
ScSla1-D3
  SPOT peptide array binding signal intensity: 13
SpAbp1-D1
  SPOT peptide array binding signal intensity: 50.5
SpBbc1
  SPOT peptide array binding signal intensity: 7.25
SpBzz1-D1
  SPOT peptide array binding signal intensity: 332

## LKRITSPPLPPRADS
CaNbp2
  SPOT peptide array binding signal intensity: 47
CaRvs167
  SPOT peptide array binding signal intensity: 2070
CaRvs167-3
  SPOT peptide array binding signal intensity: 9.5
CaSho1
  SPOT peptide array binding signal intensity: 9.5
CaSla1-D1-D2
  SPOT peptide array binding signal intensity: 244
CaSla1-D3
  SPOT peptide array binding signal intensity: 2
ScAbp1
  SPOT peptide array binding signal intensity: 16.5
ScBbc1
  SPOT peptide array binding signal intensity: 35.2
ScBem1-D1
  SPOT peptide array binding signal intensity: 10
ScBzz1-D1
  SPOT peptide array binding signal intensity: 56
ScBzz1-D2
  SPOT peptide array binding signal intensity: 18
ScCyk3
  SPOT peptide array binding signal intensity: 2
ScFus1
  SPOT peptide array binding signal intensity: 1
ScHof1
  SPOT peptide array binding signal intensity: 234
ScHse1
  SPOT peptide array binding signal intensity: 91.5
ScLsb1
  SPOT peptide array binding signal intensity: 661
ScLsb2
  SPOT peptide array binding signal intensity: 1120
ScLsb3
  SPOT peptide array binding signal intensity: 7910
ScLsb4
  SPOT peptide array binding signal intensity: 5640
ScMyo3
  SPOT peptide array binding signal intensity: 24
ScMyo5
  SPOT peptide array binding signal intensity: ≤ 0
ScNbp2
  SPOT peptide array binding signal intensity: 77.5
ScPex13
  SPOT peptide array binding signal intensity: 2230
ScRvs167
  SPOT peptide array binding signal intensity: 3220
ScSho1
  SPOT peptide array binding signal intensity: 270
ScSla1-D1-D2
  SPOT peptide array binding signal intensity: 492
ScSla1-D3
  SPOT peptide array binding signal intensity: 36.2
SpAbp1-D1
  SPOT peptide array binding signal intensity: 118
SpBbc1
  SPOT peptide array binding signal intensity: 3
SpBzz1-D1
  SPOT peptide array binding signal intensity: 1080
SpBzz1-D2
  SPOT peptide array binding signal intensity: 1.75
SpCyk3
  SPOT peptide array binding signal intensity: 3
SpHof1
  SPOT peptide array binding signal intensity: 168
SpHof1-2
  SPOT peptide array binding signal intensity: 17.2
SpHof1-3
  SPOT peptide array binding signal intensity: 140
SpHse1
  SPOT peptide array binding signal intensity: 47.5
SpLsb1
  SPOT peptide array binding signal intensity: 1600
SpLsb4
  SPOT peptide array binding signal intensity: 4790
SpMyo1
  SPOT peptide array binding signal intensity: 102
SpNbp2
  SPOT peptide array binding signal intensity: ≤ 0
SpPex13
  SPOT peptide array binding signal intensity: ≤ 0
SpRvs167
  SPOT peptide array binding signal intensity: 3150
SpSla1-D1-D2
  SPOT peptide array binding signal intensity: 1
SpSla1-D3
  SPOT peptide array binding signal intensity: 1.5

Reference: the supplement of paper PMC4466140
